Measured values published in PubChem BioAssay AID1159580 (chemical genetic matrix, 2015).
Out of some 5,500 compounds screened, about 2,000 (36%) were called active. Roughly 18% stayed inconclusive and do not appear here. Rule as the data show it: active = normalized growth mostly below about 0.91 (no sharp cut-off); inconclusive = no clear call, values can overlap the other calls; inactive = mostly above about 0.92. Some of the results follow.

Test: chemical genetic growth profiling, strain panel (AID 1159580);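 also: tested at 20 µM; growth read once vehicle control cultures reached saturation at 30 °C; 1 = growth at the plate median or of vehicle wells; lower values mean less growth of the strain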
Details: growth OD

Measured: normalized growth

CC(C)CCCC(C)C1CC[C@@]2(C)C3=C(CC[C@]12C)[C@@]1(C)CC[C@H](O)C(C)(C)C1CC3 (stereo partly specified)
inactive: S. cerevisiae deletion strains, locus YAL013W, strain DEP1, hits give low values 1.01 | S. cerevisiae deletion strains, locus YBR021W, strain FUR4, hits give low values 0.959 | S. cerevisiae deletion strains, locus YBR229C, strain ROT2, hits give low values 1 | S. cerevisiae deletion strains, locus YCL029C, strain bik1, hits give low values 0.976 | S. cerevisiae deletion strains, locus YDL035C, strain GPR1, hits give low values 1 | S. cerevisiae deletion strains, locus YDL074C, strain BRE1, hits give low values 1.06 | S. cerevisiae deletion strains, locus YDL101C, strain DUN1, hits give low values 1.01 | S. cerevisiae deletion strains, locus YDL134C, strain PPH21, hits give low values 0.997 | S. cerevisiae deletion strains, locus YDL185W, strain tfp1, hits give low values 0.985 | S. cerevisiae deletion strains, locus YDL192W, strain arf1, hits give low values 0.983 | S. cerevisiae deletion strains, locus YDR101C, strain arx1, hits give low values 0.996 | S. cerevisiae deletion strains, locus YDR150W, strain NUM1, hits give low values 1 | S. cerevisiae deletion strains, locus YDR162C, strain NBP2, hits give low values 1.02 | S. cerevisiae deletion strains, locus YDR318W, strain mcm21, hits give low values 0.974 | S. cerevisiae deletion strains, locus YDR388W, hits give low values 0.981 | S. cerevisiae deletion strains, locus YDR502C, strain sam2, hits give low values 0.99 | S. cerevisiae deletion strains, locus YEL061C, strain CIN8, hits give low values 1.01 | S. cerevisiae deletion strains, locus YER110C, hits give low values 0.975 | S. cerevisiae deletion strains, locus YER155C, strain BEM2, hits give low values 1 | S. cerevisiae deletion strains, locus YER167W, strain BCK2, hits give low values 0.99 | S. cerevisiae deletion strains, locus YGL078C, strain dbp3, hits give low values 0.993 | S. cerevisiae deletion strains, locus YGL086W, strain mad1, hits give low values 0.986 | S. cerevisiae deletion strains, locus YGL248W, strain PDE1, hits give low values 0.995 | S. cerevisiae deletion strains, locus YGR078C, strain PAC10, hits give low values 1.04 | S. cerevisiae deletion strains, locus YGR135W, strain pre9, hits give low values 0.995 | S. cerevisiae deletion strains, locus YGR229C, strain SMI1, hits give low values 1.03 | S. cerevisiae deletion strains, locus YGR252W, strain gcn5, hits give low values 0.95 | S. cerevisiae deletion strains, locus YHR030C, strain SLT2, hits give low values 0.998 | S. cerevisiae deletion strains, locus YHR079C, strain IRE1 (second series), hits give low values 0.982 | S. cerevisiae deletion strains, locus YHR094C, strain hxt1, hits give low values 0.985 | S. cerevisiae deletion strains, locus YHR129C, strain ARP1, hits give low values 1 | S. cerevisiae deletion strains, locus YHR200W, strain rpn10, hits give low values 0.981 | S. cerevisiae deletion strains, locus YIL066C, strain RNR3, hits give low values 1.01 | S. cerevisiae deletion strains, locus YIL073C, strain SPO22, hits give low values 0.918 | S. cerevisiae deletion strains, locus YIL125W, strain kgd1, hits give low values 0.992 | S. cerevisiae deletion strains, locus YIR030C, strain dcg1, hits give low values 0.987 | S. cerevisiae deletion strains, locus YJL095W, strain BCK1, hits give low values 1.06 | S. cerevisiae deletion strains, locus YJL134W, strain LCB3, hits give low values 0.994 | S. cerevisiae deletion strains, locus YJL168C, strain set2, hits give low values 0.985 | S. cerevisiae deletion strains, locus YJL187C, strain SWE1 (second series), hits give low values 1 | S. cerevisiae deletion strains, locus YJR043C, strain POL32, hits give low values 0.987 | S. cerevisiae deletion strains, locus YJR075W, strain HOC1, hits give low values 1.03 | S. cerevisiae deletion strains, locus YKL009W, strain mrt4, hits give low values 0.939 | S. cerevisiae deletion strains, locus YKL068W, hits give low values 1 | S. cerevisiae deletion strains, locus YKL085W, strain MDH1 (second series), hits give low values 0.988 | S. cerevisiae deletion strains, locus YKL085W, strain MDH1, hits give low values 0.988 | S. cerevisiae deletion strains, locus YKL190W, strain CNB1, hits give low values 1 | S. cerevisiae deletion strains, locus YKR001C, strain vps1, hits give low values 0.984 | S. cerevisiae deletion strains, locus YLR039C, strain RIC1, hits give low values 0.985 | S. cerevisiae deletion strains, locus YLR058C, strain SHM2, hits give low values 1 | S. cerevisiae deletion strains, locus YLR102C, strain apc9, hits give low values 0.993 | S. cerevisiae deletion strains, locus YLR262C, strain YPT6, hits give low values 0.976 | S. cerevisiae deletion strains, locus YLR268W, strain sec22, hits give low values 0.996 | S. cerevisiae deletion strains, locus YLR330W, strain CHS5, hits give low values 1 | S. cerevisiae deletion strains, locus YLR342W, strain FKS1 (second series), hits give low values 0.96 | S. cerevisiae deletion strains, locus YLR371W, strain rom2, hits give low values 0.98 | S. cerevisiae deletion strains, locus YLR418C, strain cdc73, hits give low values 1.04 | S. cerevisiae deletion strains, locus YML016C, strain PPZ1, hits give low values 0.997 | S. cerevisiae deletion strains, locus YML032C, strain rad52, hits give low values 0.966 | S. cerevisiae deletion strains, locus YML124C, strain tub3, hits give low values 0.982 | S. cerevisiae deletion strains, locus YMR078C, strain ctf18, hits give low values 0.972 | S. cerevisiae deletion strains, locus YMR223W, strain ubp8, hits give low values 0.965 | S. cerevisiae deletion strains, locus YMR263W, strain SAP30, hits give low values 1.03 | S. cerevisiae deletion strains, locus YMR307W, strain GAS1, hits give low values 0.957 | S. cerevisiae deletion strains, locus YNL067W, strain RPL9B, hits give low values 1.04 | S. cerevisiae deletion strains, locus YNL128W, strain TEP1, hits give low values 1.04 | S. cerevisiae deletion strains, locus YNL153C, strain GIM3, hits give low values 1.02 | S. cerevisiae deletion strains, locus YNL233W, strain BNI4, hits give low values 1.01 | S. cerevisiae deletion strains, locus YNL250W, strain rad50, hits give low values 1.02 | S. cerevisiae deletion strains, locus YNL271C, strain bni1, hits give low values 0.988 | S. cerevisiae deletion strains, locus YNL298W, strain CLA4, hits give low values 0.967 | S. cerevisiae deletion strains, locus YNL307C, strain MCK1, hits give low values 0.959 | S. cerevisiae deletion strains, locus YNL322C, strain KRE1, hits give low values 1.01 | S. cerevisiae deletion strains, locus YNR052C, strain pop2, hits give low values 0.98 | S. cerevisiae deletion strains, locus YOL006C, strain TOP1, hits give low values 1.03 | S. cerevisiae deletion strains, locus YOL012C, strain htz1 0.94 | S. cerevisiae deletion strains, locus YOL147C, strain pex11, hits give low values 0.989 | S. cerevisiae deletion strains, locus YOR061W, strain CKA2, hits give low values 1.01 | S. cerevisiae deletion strains, locus YOR069W, strain VPS5, hits give low values 0.995 | S. cerevisiae deletion strains, locus YOR136W, strain idh2, hits give low values 0.979 | S. cerevisiae deletion strains, locus YOR144C, strain elg1, hits give low values 0.994 | S. cerevisiae deletion strains, locus YOR184W, strain ser1, hits give low values 0.932 | S. cerevisiae deletion strains, locus YOR316C, strain cot1, hits give low values 0.985 | S. cerevisiae deletion strains, locus YPL055C, strain LGE1, hits give low values 1.05 | S. cerevisiae deletion strains, locus YPL241C, strain CIN2, hits give low values 1 | S. cerevisiae deletion strains, locus YPR119W, strain clb2, hits give low values 0.999 | S. cerevisiae deletion strains, locus YPR141C, strain kar3, hits give low values 0.993 | S. cerevisiae deletion strains, locus YPR163C, strain tif3, hits give low values 0.981 | S. cerevisiae deletion strains, locus YPR167C, strain met16, hits give low values 0.994 | S. cerevisiae deletion strains, strain wtn01, hits give low values 0.985 | S. cerevisiae strains, strain wild type, hits give low values 0.957
